Sfp inh: qHTS Assay for Inhibitors of Bacillus subtilis Sfp phosphopantetheinyl transferase (PPTase); actives 3.5% (n = 310,000); Biochemical Sfp PPTase activity, qHTS; Potency, µM, inactives show largest response in the series, negative = inhibition, usual class: inhibitors;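 further: the enzyme is Sfp with the accession as filed and its product quenches rhodamine fluorescence; 0% = enzyme reaction without inhibitor and -100% = no enzyme wells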
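Buffer: 50 mM Hepes-Na pH 7.6, 10 mM MgCl2, 0.01% Nonidet P-40, 0.01% BSA. Enzyme 15 nM, pre-exposed to compound 15 min; substrates then added and fluorescence change tracked over 30 min.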
Epigenetic reg: Quantitative High-Throughput Screen for Regulators of Epigenetic Control; murine LDR cells, GFP reporter derepression, 30 h; Potency, µM (series often up to 53.9 µM), inactives show at the top dose GFP activation, actives largely listed as activators; actives 0.2% (n = 280,000); further: % of control where 0% means no effect; nearly all actives have a fitted effect of over 60% in size
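Murine LDR cells bearing a silenced CMV-driven GFP reporter were exposed to compound for 30 h at 37 C. After PBS washes, GFP-positive cells (20-120 um objects) counted by laser-scanning microplate cytometry.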
VP16 counter: VP16 counterscreen qHTS for inhibitors of ROR gamma transcriptional activity | Drosophila S2 Gal4-VP16 UAS-luciferase, luminescence, 20 h | Potency, µM (doses to about 53.6 µM), without a hit: top-dose activity, negative = inhibition, actives largely listed as inhibitors | actives 3.5% (n = 310,000) | AID 2546, 2010;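 further: Gal4-VP16 expression switched on by copper sulfate through the metallothionein promoter; on the % scale 0 is the no-effect control and ±100 the full control effect; nearly all actives have a fitted effect of over 50% in size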
ClpP mod: qHTS Assay for Activators of ClpP; ATP-dependent Clp protease proteolytic subunit (Bacillus subtilis (strain 168)), P80244; purified B. subtilis ClpP, FRET peptide cleavage, 20 min; Potency, µM (titrated, usually from 57.5 µM), for the others: at the top dose activity change, negative = active; actives 1.9% (n = 340,000); AID 651965, 2013; active means well fitted falling curve with a large enough effect; inconclusive means small, poorly fitted or top-dose-only effect; inactive means no such curve, though single readings can be large or run the other way; further: the source files actives as falling curves though it sought activators and does not explain the sign; nearly all actives have a fitted effect of over 65% in size
Target sequence (P80244 whole entry, looked up): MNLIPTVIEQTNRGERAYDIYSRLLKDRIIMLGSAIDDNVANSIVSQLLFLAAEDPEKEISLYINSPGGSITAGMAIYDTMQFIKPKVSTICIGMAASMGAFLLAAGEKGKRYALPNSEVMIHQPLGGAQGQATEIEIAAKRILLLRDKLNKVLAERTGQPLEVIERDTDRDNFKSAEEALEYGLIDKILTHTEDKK
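Purified B. subtilis ClpP, 10 microg/mL final in Tris/HCl pH8 with KCl, BSA, glycerol and Tween-20, cleaved an Abz/nitrotyrosine-quenched decapeptide. Fluorescence (ex 320, em 430) was read at 0 and 20 min at room temperature. Delta was normalized to 5.8 microM ADEP and DMSO/no-enzyme controls.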
RORgamma inh: qHTS for inhibitors of ROR gamma transcriptional activity; Drosophila S2 Gal4-RORgamma UAS-luciferase reporter, 20 h; Potency, µM (titrated, usually from 53.6 µM), for inactives: at the highest dose activity change, negative = inhibition, hits mostly inhibitors; actives 5.4% (n = 310,000); further: on the % scale 0 is the no-effect control and ±100 the full control effect; nearly all actives have a fitted effect of over 60% in size
Target sequence (P51450 whole entry, looked up, the tested form may be a part): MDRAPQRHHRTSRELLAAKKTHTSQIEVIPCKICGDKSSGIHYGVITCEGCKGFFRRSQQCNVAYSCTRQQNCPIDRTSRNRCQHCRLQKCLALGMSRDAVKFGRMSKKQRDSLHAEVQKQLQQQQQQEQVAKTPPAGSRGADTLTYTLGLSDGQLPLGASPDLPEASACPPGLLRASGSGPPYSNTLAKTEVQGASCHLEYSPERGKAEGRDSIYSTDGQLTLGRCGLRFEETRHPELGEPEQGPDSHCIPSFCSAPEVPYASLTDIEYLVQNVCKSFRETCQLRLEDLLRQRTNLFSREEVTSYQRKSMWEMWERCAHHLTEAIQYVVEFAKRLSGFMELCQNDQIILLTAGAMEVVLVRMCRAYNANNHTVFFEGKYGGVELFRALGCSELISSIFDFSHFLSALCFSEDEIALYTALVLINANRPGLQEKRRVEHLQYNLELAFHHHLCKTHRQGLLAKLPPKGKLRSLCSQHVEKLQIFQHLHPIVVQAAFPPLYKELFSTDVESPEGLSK
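Schneider cells (Drosophila), stable Gal4 DBD–ROR gamma + UAS-luc; 1 hr cmpd preincubation; Cu2+ induction 700 uM final; 20 hr ambient; luminescence.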
PINK1 modulator: A Quantitative High throughput Screen to Identify Chemical Modulators of PINK1 Expression; PINK1 immunofluorescence, high-content cytometry, 24 h; Potency, µM (highest dose often 76.6 µM), without a hit: top-dose activation (PINK1 increase), usual class: activators; actives 0.2% (n = 410,000); active means well fitted activation curve with a large enough effect; inconclusive means small, poorly fitted or top-dose-only effect; cell line not stated here; further: % of control where 0% means no effect; nearly all actives have a fitted effect of over 65% in size
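Cells are seeded, rested 12 hours, then given compound at five concentrations or DMSO for 24 hours. After fixation, blocking and antibody staining, PINK1 amount and mitochondrial localization are scored; CCCP serves as control.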
* hit, by the source's call; u = inconclusive; x = not tested or not shown; [ ] = remark or other dose. An excerpt weighted towards active compounds, which were near 8.1% of everything screened. Unless noted, the call rests on the fitted dose curve; in most records, active means well fitted curve in the direction sought with a large enough effect; inconclusive means small, poorly fitted or top-dose-only effect, or another doubt; inactive means no such curve, though single readings can be large; an effect the other way counts as inactive or inconclusive. Potency means the concentration at half of the fitted maximal effect.

SMILES | Sfp inh | Epigenetic reg | VP16 counter | ClpP mod | RORgamma inh | PINK1 modulator
O=C(COc1ccc(Cl)cc1Cl)NNC(=S)NC(=O)c1ccco1 | u | -1.8% | u | x | 11.2µM* | 0.9%
CC(C)(C)C(=O)c1sc2nc(-c3cccs3)cc(C(F)(F)F)c2c1N | 22.4µM* | 11.2µM* | -8.7% | -17.8% | 10µM* | 10.0%
Cc1ccc(NC(=O)c2ccc(CN3CC(=O)N4CCCCC4C3=O)cc2)cc1C (stereo not drawn) | x | -0.4% | x | -1.6% | x | -1.4%
Cc1cccc(NC(=S)/N=C(\N)Nc2nc(C)c3cc(C)ccc3n2)c1 | 10.9% | 0.0% | 4.47µM* | -16.7% | 7.08µM* | 2.0%
COC/C=C/C1=CC2=CC(=O)C(C)(OC(=O)c3cnc4ccccc4n3)C(=O)C2=CN1c1ccccc1 (stereo not drawn) | 14.5% | 4.8% | -3.1% | 2.8% | -9.7% | 0.1%
Cc1cc(=O)n2c3ccccc3n(CC(O)CN3CCC(C)CC3)c2c1C#N (stereo not drawn) | 11.4% | 4.1% | -3.3% | 35.5µM* | -13.3% | 3.1%
O=C1c2ccccc2NC(c2cnc3ccccc3n2)N1O (stereo not drawn) | 3.7% | -1.1% | u | -25.1% | 10µM* | 2.3%
CCCCCCc1cc2cc(-c3nnc(-c4ccc(C)cc4)o3)c(=O)oc2cc1O | x | 2.24µM* | x | 0.9% | x | -1.2%
CCc1cc2c(nc1CC)CCN(CC/C(C)=N/O[C@@H]1O[C@H](COC(C)=O)[C@H](OC(C)=O)[C@H](OC(C)=O)[C@H]1OC(C)=O)C2 | 6.5% | 0.0%[10.1 µM] | -10.7%[10 µM] | x | 19.8%[10 µM] | x
Fc1ccc(NC(=S)N2CCCC2)cc1Cl | -13.4% | -0.8% | -9.5% | -2.1% | u | 0.4%
Cc1cc(C)c(S(=O)(=O)N2CCN(C(=O)CN3C(=O)NC4(CCCC4)C3=O)CC2)c(C)c1 | 0.5% | x | 1.0% | 35.5µM* | 9.8% | 4.9%
COc1ccc(C)cc1NC(=O)c1ccc2c(c1)CCN2S(=O)(=O)c1ccc(Cl)cc1 | x | 4.3% | x | -1.4% | x | -0.4%
CCN(C(=O)c1cn(-c2ccc(OC)cc2)c(=O)c2ccccc12)c1cccc(Cl)c1 | x | 1.2% | x | -17.7% | x | -1.5%
O/C(=C\c1ccc2ccccc2n1)c1ccc(O)cc1O | -2.0% | -2.9% | 8.91µM* | x | 2.82µM* | 29.7%
CCNC(=S)N1CCN(C(c2ccccc2)c2ccccc2)CC1 | -7.7% | 0.2% | -3.5% | 0.3% | 44.6% | -0.8%[38.3 µM]
O=C(Cn1cnc2sc(-c3ccccc3)cc2c1=O)NCc1ccco1 | 31.6µM* | 0.0% | x | -3.0% | 2.4%[0.365 µM] | 2.3%
Cc1cc(-n2c(C)cc(C(=S)N3CCOCC3)c2C)ccc1Br | -26.9% | 4.8% | u | -3.5% | 8.91µM* | -2.6%
Cc1csc(NC(=O)C2COc3ccccc3O2)n1 (stereo not drawn) | 13.9% | -0.8% | 11.2µM* | 1.5% | 14.1µM* | -0.5%
O=C(Nc1nnc(-c2ccco2)o1)C1CC1 | -25.5% | -1.2% | u | 0.7% | 10µM* | -0.6%
Cc1ccc2oc(-c3cc(NC(=O)CC(C)C)ccc3Cl)nc2c1 | x | -2.9% | x | 4.5% | x | 1.1%
O=C1[C@H]2CCC=C[C@H]2[C@H](c2cccc(Br)c2)N1Cc1ccccc1 | 112µM* | -3.2% | -2.6% | -1.1% | -26.7% | 2.9%
Cc1ccc(O)c(-c2cc3ccccc3[nH]2)c1 | -10.2% | 2.2% | u | 14.1µM* | -9.8% | 12.8%
COc1ccc(CN(Cc2ccccc2)C(=O)c2ccno2)cc1COc1ccc(NC(C)=O)cc1 | x | x | x | -1.0% | x | 0.1%
Cc1ccc2sc(C)[n+](CCC(C)S(=O)(=O)[O-])c2c1 (stereo not drawn) | 39.8µM* | -0.9% | -5.2% | -5.5% | -21.2% | -0.4%
Cc1ccccc1C(=O)N1CC(=O)Nc2ccc(F)cc2C1c1ccc(F)cc1 (stereo not drawn) | -8.4% | x | -0.7% | 31.6µM* | 10.3% | -0.1%
SMILES | Sfp inh | Epigenetic reg | VP16 counter | ClpP mod | RORgamma inh | PINK1 modulator
Cc1ccc(-c2cn3nc(-c4ccccc4)c(-c4ccccc4)nc3n2)cc1 | -4.6% | 0.1% | -2.5% | x | 18.3% | -0.6%
COCCN1C(=O)N[C@@H](CCc2ccccc2)C(C(=O)OC)=C1C | -5.6% | -1.3% | -12.4% | x | -9.7% | x
Cc1ccc(NC(=S)N=Nc2c(O)n(C)c3ccc(S(=O)(=O)N4CCOCC4)cc23)cc1 | 6.8% | 0.0% | 1µM* | -1.8% | 0.708µM* | 0.6%
COc1ccc2sc(N(CCCN(C)C)C(=O)c3nc4ccccc4s3)nc2c1 | -9.2% | -3.9% | -4.9% | x | -0.8% | 7.7%
Cc1cc2n(n1)C(c1ccc3c(c1)OCO3)Nc1ccccc1-2 (stereo not drawn) | -1.6% | 0.8% | 3.4% | u | 11.7% | 0.6%
CCOC(=O)c1c(NC(=S)NCC2CCCO2)sc(C)c1C (stereo not drawn) | 22.4µM* | 1.4% | 4.47µM* | x | 1.58µM* | 2.5%
O=C(N/N=C/c1cccc(Oc2ccccc2)c1)c1cccc(Br)c1 | 16.2% | 0.0% | u | -3.1% | 10µM* | u
CC1=NN(C(N)=S)C(=O)C1N=Nc1ccccc1[N+](=O)[O-] (stereo not drawn) | x | x | x | -3.1% | x | -0.4%
CCOC(=O)c1ccc(S(=O)(=O)N2CCN(c3nc(-c4cccs4)nc4ccccc34)CC2)cc1 | x | x | x | 10µM* | x | 0.9%
Cc1cc(C(=O)NNC(=S)NCc2ccccc2)cs1 | 13.3% | 1.1% | -3.7% | 1.5% | -22.7% | -0.7%
Cc1cccc(NC(=O)C(=O)NCc2ccc3c(c2)OCO3)c1C | -1.4% | 14.3% | -18.5% | x | -23.2% | 5.4%
COc1ccc(-c2cc(=O)c3c(OC)c(OC)c(OC)c(OC)c3o2)cc1OC | 31.0% | -0.9% | -1.6% | -26.7% | u | 0.6%
CCN(CC)C1CCN(C(=O)c2cnn(-c3nccc(-c4ccccc4OC)n3)c2-c2ccco2)C1 (stereo not drawn) | x | x | x | x | x | 0.4%
O=C1CC(N2CCCCC2)C(=O)N1c1ccccc1 (stereo not drawn) | 19.8% | -0.8% | 20µM* | -2.3% | 10µM* | 0.9%
CC(C)CN(CCCNC(=O)c1cn(C)c2ccc(S(=O)(=O)N(C)C3CCCCC3)cc2c1=O)CC(C)C | x | -2.5% | x | -0.8% | x | 0.3%
CCN(CC)CCNC(=O)c1ccc(Cl)c(S(=O)(=O)Nc2ccc(Cl)cc2)c1 | -8.2% | -0.5% | 20µM* | -1.0% | u | -2.1%
Cc1[nH]c2ccc(-c3n[nH]c(=S)n3Cc3ccccc3)cc2c1C | -27.8% | 1.1% | -13.8% | -2.7% | 10µM* | 2.2%
CC(C)COc1cccc(C(=O)Nc2ccc(-c3nc4ncccc4o3)cc2)c1 | x | -0.8% | x | -9.1% | x | 5.3%
Cc1ccc(NC2CC(=O)N(CCc3ccccc3)C2=O)cc1 (stereo not drawn) | -7.2% | 0.7% | -10.6% | 0.7% | 3.98µM* | u
N#CCCn1cc(C(=O)Nc2ccccc2Br)c(-c2cc3ccccc3o2)n1 | -4.5% | 1.7% | 7.94µM* | u | u | 4.6%
COc1ccccc1C(=O)Nc1cc2c(cc1N1CCCCC1)n(C)c(=O)n2C | x | 0.0% | x | 80.3% | x | 0.9%
O=C(COc1ccccc1)N/N=C/c1sc(=O)n(Cc2cccc(C(=O)O)c2)c1Cl | -3.2% | -4.5% | 4.4% | x | -2.9% | -1.8%
